Screens (PubChem)
Sampled rows, rich in hits. Any-hit rate of the full collection: about 2%.
LEDGF integ inh – blockers of LEDGF/p75-dependent integrase strand transfer – biochemical, TR-FRET, high throughput, primary screen. HIV-1 integrase (with human LEDGF/p75). TR-FRET IN-LEDGF/p75 DNA integration, Eu/Cy5. inhibition, % at 3.7 µM. actives 0.64% (n = 370,000). AID 743269, 2014;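 active means inhibition above the screen-wide mean plus 3 SD, cut at about 13% in these data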;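 further: signal is the Cy5 over europium emission ratio at 671 and 618 nm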
Rin1-Abl PPI inh – inhibitors of Rin1-Abl protein binding, primary screen, biochemical, TR-FRET; actives 0.4% (n = 360,000); Tyrosine-protein kinase ABL1 (Homo sapiens) + Ras and Rab interactor 1 (Homo sapiens), …; AID 588664, 2011; inhibition, % at 7.35 µM; in the data active means inhibition above about 5%, passing the limit was not always enough
MBD2 DNA inh – inhibitors of MBD2 binding to methylated DNA, primary screen, biochemical, TR-FRET, DNA-binding domain, human | Methyl-CpG-binding domain protein 2 (Homo sapiens), Q9UBB5 | MBD2 binding to methylated oligonucleotide | inhibition, % at 4.4 µM | actives 0.31% (n = 370,000); in the data active means inhibition above about 13%
Target sequence (Q9UBB5 whole entry, looked up, the tested form may be a part): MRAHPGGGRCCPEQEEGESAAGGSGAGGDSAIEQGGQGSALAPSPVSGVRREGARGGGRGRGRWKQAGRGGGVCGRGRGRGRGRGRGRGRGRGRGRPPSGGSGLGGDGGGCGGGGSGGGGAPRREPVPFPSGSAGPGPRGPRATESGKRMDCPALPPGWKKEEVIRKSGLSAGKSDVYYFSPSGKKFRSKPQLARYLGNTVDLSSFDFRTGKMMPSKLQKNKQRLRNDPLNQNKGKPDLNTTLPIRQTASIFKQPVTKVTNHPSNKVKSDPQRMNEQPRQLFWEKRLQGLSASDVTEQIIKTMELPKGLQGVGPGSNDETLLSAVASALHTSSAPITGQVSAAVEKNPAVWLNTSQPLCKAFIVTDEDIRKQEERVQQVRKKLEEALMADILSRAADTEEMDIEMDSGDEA
TCR-CD3 inh – inhibitors of human TCR-CD3 interaction, primary screen, biochemical, fluorescence, TAMRA-labeled TCR probe. T-cell receptor (TCR). actives 0.37% (n = 360,000). inhibition, % at 9.4 µM; in the data active means inhibition above about 19%;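 further: recombinant mutant TCR 2C K166C tagged with TAMRA read by polarization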
UHRF1 binding – UHRF1 methylated DNA binding inhibitors, primary screen, counter-screen for MBD2 inhibitor project, biochemical, TR-FRET, human UHRF1, single concentration; inhibition, % at 4.4 µM; UHRF1 binding to methylated oligo; AID 687016, 2013; actives 0.75% (n = 370,000); E3 ubiquitin-protein ligase UHRF1 (Homo sapiens), Q96T88;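 further: UHRF1 SRA domain binding a hemimethylated CpG hairpin DNA probe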
Rin1 Abl conf – Rin1-Abl binding inhibitor retest, confirmation, biochemical, TR-FRET. shares compounds with Rin1-Abl PPI inh. purified proteins. inhibition, % at 7.35 µM. actives 49% (n = 1,300). AID 602124, 2011; in the data active means inhibition above about 6.5%
GFP quench – GFP fluorescence inhibitors and quenchers, artefact control for Rin1-Abl interaction inhibitor project, biochemical; shares compounds with Rin1-Abl PPI inh; inhibitors/quenchers counterscreen; actives 8.5% (n = 1,300); inhibition, % at 6.75 µM; AID 602125, 2011; in the data active means inhibition above about 6.5%;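 further: ABL1-eGFP fusion protein alone without its partner RIN1-SBP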
GFP quench DR – GFP fluorescence inhibitors and quenchers, dose response, artefact control for Rin1-Abl interaction inhibitor project, biochemical. shares compounds with Rin1-Abl PPI inh. IC50, µM. GFP fluorescence interference/quenching counterscreen. 230 tested, under 10 active. AID 602182, 2012; call rule not given here;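 further: ABL1-eGFP fusion protein alone without its RIN1 binding partner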
BSA TAMRA ctr – compounds interfering with TAMRA-BSA probe, counter-screen for TCR-CD3 interaction inhibitor project, biochemical, fluorescence, TAMRA-labeled BSA. shares compounds with TCR-CD3 inh. TAMRA-labeled BSA probe fluorescence counterscreen. inhibition, % at 9.4 µM. actives 10% (n = 1,200); in the data active means inhibition above about 23%
TCR-CD3 conf – TCR-CD3 interaction inhibitors, retest, confirmation, biochemical, fluorescence, TAMRA-labeled TCR probe. shares compounds with TCR-CD3 inh. TAMRA-labeled TCR probe fluorescence binding assay. inhibition, % at 9.4 µM. actives 48% (n = 1,200); in the data active means inhibition above about 19%
UHRF1 ctr MBD2 – UHRF1 methylated DNA binding inhibitors, counter-screen for MBD2 inhibitor project, biochemical, TR-FRET, human UHRF1 | UHRF1 binding to methylated oligonucleotide | AID 720530, 2013 | inhibition, % at 4.4 µM | actives 25% (n = 1,000) | shares compounds with MBD2 DNA inh;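 further: UHRF1 SRA domain binding a labeled hemimethylated CpG hairpin DNA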
MBD2 confirm – inhibitors of MBD2 binding to methylated DNA, confirmation, biochemical, TR-FRET, DNA-binding domain, human. TR-FRET MBD2-DBD binding to methylated oligonucleotide. actives 26% (n = 1,000). inhibition, % at 4.4 µM. shares compounds with MBD2 DNA inh; in the data active means inhibition above about 14%
IN multimer act – HIV-1 IN multimer formation enhancers, counter-screen for LEDGF/p75 integration inhibitor project, biochemical, TR-FRET; shares compounds with LEDGF integ inh; TR-FRET HIV-1 integrase multimerization; activation, % at 7.7 µM; actives 17% (n = 2,000); AID 1053131, 2014; in the data active means activation above about 8.9%
TRFRET interf – TR-FRET optical interference artefacts, confirmation, artefact control for LEDGF/p75-dependent integration inhibitor project, biochemical, HIV-1 IN multimerization. 2,000 tested, under 10 active. inhibition, % at 7.7 µM. AID 1053135, 2014. TR-FRET optical interference counterscreen. shares compounds with LEDGF integ inh;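 active means inhibition above the mean over all tested compounds plus 3 SD, which no compound reached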
LEDGF integ conf – inhibitors of HIV-1 IN-LEDGF/p75 DNA integration, confirmation, biochemical, TR-FRET | AID 1053136, 2014 | shares compounds with LEDGF integ inh | TR-FRET LEDGF/p75-dependent HIV-1 integration | inhibition, % at 3.7 µM | actives 36% (n = 2,000); in the data active means inhibition above about 14%
A number is an active result; – = inactive; · = no result given. Unless noted, no stated cut-off is given here; in the data, active means inhibition above about 21%; inactive means the rest.

SMILES | LEDGF integ inh | Rin1-Abl PPI inh | MBD2 DNA inh | TCR-CD3 inh | UHRF1 binding | Rin1 Abl conf | GFP quench | BSA TAMRA ctr | TCR-CD3 conf | IN multimer act | TRFRET interf | LEDGF integ conf | others
c1ccc(Cn2ccnc2C2OCCO2)cc1 | – | – | – | – | – | · | · | · | · | · | · | ·
O=S(=O)(Nc1cc2nc3ccccc3nc2n1Cc1ccccc1)c1ccc(Cl)cc1 | 24.0 | 29.6 | 16.1 | – | – | 28.3 | – | · | · | – | – | 72.6 | GFP quench DR=–;UHRF1 ctr MBD2=–;MBD2 confirm=18.0
CC(CNC(=O)c1ccc(OC2CCN(Cc3ccccn3)CC2)cc1)c1ccccc1 (stereo not drawn) | – | – | – | – | – | · | · | · | · | · | · | ·
O=S(=O)(Nc1ccc(O)c2ncccc12)c1ccccc1F | 28.6 | 12.6 | – | 29.4 | – | – | – | · | · | – | – | 43.8
CCc1ccc(CN(C)C(=O)C2CCC(=O)N(CC3CCCCC3)C2)cc1 (stereo not drawn) | – | – | – | – | – | · | · | · | · | · | · | ·
CN(CC(=O)N1CCN(c2ccccc2)CC1)C1CCCc2ccccc21 (stereo not drawn) | – | – | – | – | – | · | · | · | · | · | · | ·
O=C1C=CC(=O)c2c(O)c(N3CCN(CCO)CC3)c(Cl)c(O)c21 | 26 | 48 | – | 63 | – | 51 | 24 | – | 39 | 91 | – | 78
O=C(Cc1csc(N2CCOCC2)n1)N/N=C/c1ccc(O)c(O)c1O | 55.2 | 29.6 | – | 41.0 | – | 27.9 | 9.0 | – | – | 44.1 | – | 60.0
O=C(CCN1CCN(c2ccccc2)CC1)N/N=C/c1ccc(O)c(O)c1O | 42.0 | 18.7 | – | 30.2 | 26.7 | 50.6 | 13.2 | – | 23.5 | 49.0 | – | 72.8
Cc1ccc(OCc2nnc(-c3ccc(Cl)cc3)o2)cc1 | – | – | – | – | – | · | · | · | · | · | · | ·
Cc1ccc(-n2c(O)c(C=Nc3ccccc3-c3n[nH]c(=S)[nH]c3=O)c3ccccc3c2=O)c(C)c1 | – | – | – | – | – | · | · | · | · | · | · | ·
